Laboratory results taken from PubChem BioAssay (NCATS).
Inconclusive results are not listed. Active and inactive are the calls of the source. The call rests on the fitted dose curve; in most records, active means well fitted inhibition curve with a large enough effect; inconclusive means small, poorly fitted or top-dose-only effect; inactive means flat fitted curve, though single readings scatter.

Legend:
Assay in all cases: qHTS profiling for inhibitors of Plasmodium falciparum proliferation (AID 504749); further: nearly all actives have a fitted effect of over 60% in size
Details in all cases: P. falciparum in erythrocytes, SYBR Green DNA, 72 h; series mostly up to 28.7 µM
[1] = system: CP266
In short: (§1)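 Fluorescence of SYBR Green-bound parasite DNA, read at 485/535 nm, served as the growth measure. Infected erythrocytes were cultured with compound 72 h; artemisinin (0.29 uM) and DMSO wells defined the normalization range.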

[2] = system: CP268
In short: as §1

[3] = system: CP269
In short: as §1

[4] = system: CP286
In short: as §1

[5] = system: CP291
In short: as §1

[6] = system: CP297
In short: as §1

[7] = system: CP305
In short: as §1

[8] = system: CP315
In short: as §1

[9] = system: CP325
In short: as §1

[10] = system: CP329
In short: as §1

Measured: Potency

CC(C)CCCC(C)CCCC(C)CCCCC(C)CCCC(C)CCCC(C)C (stereo unspecified)
inactive: all assays above

CC1CCN(CCCC(=O)c2ccc(F)cc2)CC1
inactive: all assays above

CCCCOC(=O)c1ccc(N)cc1
inactive: all assays above

COc1nccnc1NS(=O)(=O)c1ccc(N)cc1
not listed: [8]
inactive: all other assays above

Cc1c(NC(=O)c2cccnc2)c(=O)n(-c2ccccc2)n1C
not listed: [8]
inactive: all other assays above

O=C(CN1CCNCC1)NC1CCCCC1
inactive: all assays above

CC(=O)N(CC(O)CO)c1c(I)c(C(=O)NCC(O)CO)c(I)c(C(=O)NCC(O)CO)c1I (stereo unspecified)
inactive: all assays above

CC(=O)Nc1ccc(OCCOCCOc2ccc(NC(C)=O)cc2)cc1
inactive: all assays above

Cc1cc(C)nc(NS(=O)(=O)c2ccc(N)cc2)n1
inactive: all assays above

O=C(O)CCC(=O)O
inactive: all assays above

CCCCC1(COC(=O)CCC(=O)O)C(=O)N(c2ccccc2)N(c2ccccc2)C1=O
inactive: all assays above

CC[N+](C)(CC)CCOC(=O)C1c2ccccc2Oc2ccccc21
inactive: all assays above

CCS(=O)(=O)CCn1c([N+](=O)[O-])cnc1C
inactive: all assays above

CN1C(C)(C)CCCC1(C)C
inactive: all assays above

O=C(O)c1ccccc1C(=O)Nc1ccc(S(=O)(=O)Nc2nccs2)cc1
not listed: [6]
inactive: all other assays above

O=C1CC[C@@H](C(=O)O)N1
inactive: all assays above

CCN(CC)CCc1nc(-c2ccccc2)no1
inactive: all assays above

N[C@@H](Cc1ccc(O)cc1)C(=O)O
not listed: [9]
inactive: all other assays above

O=C(NCCCN1CCOCC1)c1ccc(Cl)cc1
inactive: all assays above
